Results as given in PubChem BioAssay AID598 (SRMLSC, 2007).
In all, about 85,000 compounds went through this assay and about 5,100 (6%) were called active. Only a selection was taken, and actives are over-represented in it overall. A number with no mark means an inactive call.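 Rule for the calls: active = viability at or below 40%; inactive = viability above 40%.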

Assay: H69AR cell viability reduction – human, 86K library, primary screen (AID 598);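 note: multidrug resistant small cell line overexpressing MRP-1 efflux transporter; 100% = mean luminescence of untreated control wells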
Settings: H69AR lung tumor viability, ATP luminescence, 72 h; at 10 µM; stronger effect = lower value

Row | SMILES | viability
1 | O=C(CSc1nnc(-c2cccnc2)n1Cc1ccco1)c1ccc(Cl)cc1 | 95.3%
2 | COC(=O)c1cc(NC(=O)CC2C(=O)NCCN2C(=O)c2ccc(F)cc2)cc(C(=O)OC)c1 (stereo not drawn) | 80%
3 | CC(C)c1nc2oc3c(N4CCN(C)CC4)ncnc3c2c2c1CCC2 | 33.7% (active)
4 | O=C(O)CSCC(=O)Nc1cccc(C(F)(F)F)c1 | 96.6%
5 | CC(C)OC(=O)CN1C(=O)C(=O)c2ccccc21 | 13.1% (active)
6 | CCCOc1ccccc1C1CC(=O)Nc2cc3c(cc21)OCO3 (stereo not drawn) | 25.9% (active)
7 | O=C(NCC(=O)N(Cc1cccs1)C(C(=O)NC1CCCCC1)c1ccco1)c1cccs1 (stereo not drawn) | 82.2%
8 | COc1ccc(-c2nnc(SCC(=O)c3ccco3)n2-c2ccccc2)cc1 | 91.9%
9 | O=C(NCc1cccnc1)c1cn(-c2ccccc2)nc1-c1cccs1 | 9.99% (active)
10 | OC(COc1ccc2ccccc2c1)Cn1cncn1 (stereo not drawn) | 88.4%
11 | CCCCc1nnc(NC(=O)CS(=O)(=O)Cc2ccccc2)s1 | 97%
12 | CCCSc1nc2c(c(=O)[nH]c(=O)n2C)n1CCc1ccccc1 | 74%
13 | CCOC(=O)N1CCN(C(=O)COc2ccc(Br)cc2)CC1 | 104%
14 | Cc1cc(C)n(-c2nnc(C)n2NC(=O)c2cccc(Cl)c2)n1 | 88.1%
15 | COc1cccc(N(CC(=O)NCCSc2ccccn2)S(C)(=O)=O)c1 | 95.5%
16 | Cc1ccc(OCC(O)CN2CCN(CC(O)COc3ccc(C)cc3Cl)CC2)c(Cl)c1 (stereo not drawn) | 1.96% (active)
17 | CCc1ccccc1NC(=O)CN(C)S(=O)(=O)c1ccc2c(c1)c(=O)n(C)c(=O)n2C | 88.5%
18 | Cc1cccc(NC(=O)C2CC(=O)OC23CCCC3)c1 (stereo not drawn) | 102%
19 | CCc1nnc(NC(=O)CSc2nc3ccccc3c(=O)n2CCCOC)s1 | 64.5%
20 | CCCn1c(=O)c2ccccc2n2c(SCC(=O)/C(C#N)=C(\C)N)nnc12 | 79.8%
21 | CC1=C/C(=N\OS(=O)(=O)c2ccccc2)C=CC1=O | 0.69% (active)
22 | CCCCOC(=O)Cn1c(=O)n(CC(=O)OCCCC)c2cc(C)ccc21 | 99.5%
23 | CCC(=O)Nc1ccc(C(=O)Nc2cccc(OC)c2)cc1 | 64.6%
24 | Cc1c(Br)cc(C(=O)N2CCCCCC2)c(C)c1C | 85.9%
25 | COc1ccc(C)cc1N(C)C(=O)c1coc(=O)c2ccccc12 | 94.7%

Row | SMILES | viability
26 | CCOc1ccc(NC(=O)CN(C)CC(=O)Nc2cccc(Cl)c2C)cc1OCC | 48.5%
27 | Cc1cccc(NC(=O)/C(=C\c2ccco2)NC(=O)c2ccccc2)c1 | 85.2%
28 | Cc1[nH][nH]c(=O)c1C(c1ccc(-c2ccc(Cl)cc2)o1)c1c(C)[nH][nH]c1=O | 1.92% (active)
29 | Cc1cc(C)c(NC(=O)CN2CCOCCOCCOCCOCC2)c(C)c1 | 97.2%
30 | NC1=NC(=O)C2(COC(c3ccccc3Cl)OC2)S1 (stereo not drawn) | 92.6%
31 | Cc1cc(NC(=O)Nc2ccccc2)n(-c2ccccc2)n1 | 92.7%
32 | Oc1c(CN2CCN(c3ccc(F)cc3)CC2)cc(Cl)c2cccnc12 | 5.07% (active)
33 | C=CCn1c(CSc2nc3ccccc3s2)nnc1SCC(=O)NCc1ccco1 | 54.6%
34 | Cc1nnc(SCc2nc3ccccc3nc2C)s1 | 97.2%
35 | Cc1ccc(-n2cc3ccc([N+](=O)[O-])cc3n2)cc1 | 76.8%
36 | COc1ccccc1N1CCN(C(=O)c2cc3c(-c4ccc(Cl)cc4)nn(C)c3s2)CC1 | 79.4%
37 | CCc1ccc(Nc2ncc3c(n2)CC(c2ccco2)CC3=O)cc1 (stereo not drawn) | 26.3% (active)
38 | COc1ccccc1N1CC(O)=C(c2nc3ccccc3s2)C1=N | 31.6% (active)
39 | CCc1ccc(CNC(=O)C2CCCN(c3nc4ccccc4o3)C2)cc1 (stereo not drawn) | 92.4%
40 | CCOC(=O)N1CCN(C(=O)c2cc3c(-c4ccc(Cl)cc4)nn(C)c3s2)CC1 | 31.4% (active)
41 | CCCc1nc2ccccc2c(=O)n1/N=C/c1ccc(O)c(O)c1 | 15.8% (active)
42 | CCC(CC)C(=O)N1CC(=O)Nc2ccc(Br)cc2C1c1ccccc1 (stereo not drawn) | 87%
43 | Cc1cccc(-n2ncc3c(N4CCc5ccccc54)ncnc32)c1 | 33.3% (active)
44 | O=S(=O)(Cc1cc(Sc2ccccc2)nc(-c2ccccc2)n1)c1ccccc1 | 84.3%
45 | CN=C1SC(CC(=O)Nc2ccc(C(=O)O)cc2)C(=O)N1C (stereo not drawn) | 97.5%
46 | CCc1c(O)nc(SCC(=O)Nc2ccccc2)n(C(C)CC)c1=O (stereo not drawn) | 74.6%
47 | COC(=O)c1ccccc1NC(=O)Cn1nc(C(F)(F)F)c2c1CCC2 | 84.3%
48 | CSc1ccc(-c2c(C#N)c(N)nc3c2c(C)nn3-c2ccccc2)cc1 | 57.5%
49 | COc1ccc(C2C(C#N)=C(/N=C/N3CCOCC3)OC3=C2C(=O)CC(C)(C)C3)cc1OC (stereo not drawn) | 96.7%
50 | Cc1ccc(S(=O)(=O)NC(=O)COc2ccccc2C)cc1 | 97.9%

Row | SMILES | viability
51 | O=C1NC(c2cc3c(cc2Cl)OCO3)Oc2ccccc21 (stereo not drawn) | 32.9% (active)
52 | COc1cccc(C(=O)c2cc3ccc(O)cc3oc2=O)c1 | 68.4%
53 | CC(=O)Nc1ccc(NC(=O)c2sc3nc4c(c(-c5ccc(C)cc5)c3c2N)CCC4)cc1 | 30.2% (active)
54 | CC(=O)NC1=NN(C(C)=O)C(C)(c2ccc(Cl)s2)S1 (stereo not drawn) | 17.3% (active)
55 | O=C(CC12CC3CC(CC(C3)C1)C2)Nc1ccc2c(c1)COC2=O | 90.9%
56 | COc1ccccc1-c1c(C)nn2c(C)c(C(C)=O)cnc12 | 89.8%
57 | CCC1(C)Cc2c(sc3[nH]c(=S)n(Cc4ccccc4)c(=O)c23)CO1 (stereo not drawn) | 25% (active)
58 | CCOC(=O)C1=C(CSc2nccn2C)NC(=O)NC1c1ccc(OC)cc1 (stereo not drawn) | 82.8%
59 | CCOCCn1c(C(C)C)nc2ccccc21 | 102%
60 | CCCCNC(=O)C1CCCN(S(=O)(=O)c2ccc(S(=O)(=O)NCC(C)C)cc2)C1 (stereo not drawn) | 90.8%
61 | CCCc1nnc(NC(=O)c2cccs2)s1 | 102%
62 | O=C(CCS(=O)(=O)c1ccccc1)Nc1nc2c(s1)CCCC2 | 17.5% (active)
63 | COc1cc(OC)c(-n2c(C)cc(C=O)c2C)cc1Cl | 104%
64 | CCOC(=O)C1C(=O)NCC1c1ccccc1 (stereo not drawn) | 99.9%
65 | Clc1cccc(-c2nc3nc4ccccc4nc3n2Cc2ccco2)c1 | 34.4% (active)
66 | CCCCNC(=O)CSc1nc2n[nH]c(C)c2c(=N)n1-c1cccc(Cl)c1C | 15.5% (active)
67 | CS(=O)(=O)N(Cc1nc2sc3c(c2c(=O)[nH]1)CCCC3)C1CCCCC1 | 16.8% (active)
68 | Cc1ccc(C(C(=O)NC2CCCCC2)N(C(=O)c2csnn2)C2CC2)o1 (stereo not drawn) | 95.7%
69 | O=C(CC(NCCN1CCOCC1)C(=O)O)Nc1cccc(Cl)c1 (stereo not drawn) | 94.2%
70 | CCCn1nnc2sc3c(c2c1=O)CCC(C)C3 (stereo not drawn) | 96.7%
71 | CCn1c(Cc2cccs2)nnc1SCC(=O)c1ccc(C)cc1 | 84.1%
72 | COc1ccc(C2CC(c3ccc(C)cc3)Nc3ncnn32)cc1 (stereo not drawn) | 91.5%
73 | O=C1c2ccccc2S(=O)(=O)N1CC(O)Cn1c2ccccc2c2ccccc21 (stereo not drawn) | 92.4%
74 | Cc1ccc(O/C=C2\OC(=O)c3ccccc32)cc1 | 89.6%
75 | O=C(NCc1ccccc1Cl)c1csc2c1CCCCC2 | 97.3%

Row | SMILES | viability
76 | COC(=O)c1ccccc1NC(=O)Cc1ccccc1OC | 94.2%
77 | COC(=O)c1cn(-c2ccccc2)nc1-c1cccnc1 | 108%
78 | Cc1ccc(Nc2cc(=O)n(C3CCCCC3)c(=O)[nH]2)cc1C | 9.54% (active)
79 | O=C(c1cc2sccc2n1Cc1ccc(F)cc1)N1CCc2ccccc21 | 76%
80 | COc1cccc(NC(=O)Cc2ccc(C)cc2)c1 | 97.9%
81 | c1ccc(Nc2n[nH]nc2-c2ccccc2)cc1 | 94.2%
82 | CCOc1ccc(S(=O)(=O)NCCSc2ccccc2)cc1 | 105%
83 | Clc1ccc(C2CC(c3cccs3)n3ncnc3N2)cc1Cl (stereo not drawn) | 35.8% (active)
84 | O=C(OC1CCCCC1=O)c1cccc(S(=O)(=O)NCc2ccccc2)c1 (stereo not drawn) | 68.2%
85 | O=C(CCN1C(=O)c2ccccc2C1=O)Nc1cccc(F)c1 | 98.2%
86 | CCOC(=O)c1cc2n(c1C)-c1ccccc1C2=O | 90.3%
87 | CC(=O)Nc1ccc(NC(=O)CSCc2cnn(-c3ccccc3)c2-n2cccc2)cc1 | 87.6%
88 | Cc1cccc(N2CCN(C(=O)C3CCN(S(=O)(=O)c4cnc[nH]4)CC3)CC2)c1C | 93.6%
89 | Cc1nnc(C)n1/N=C/c1ccc(C(C)C)cc1 | 106%
90 | Cc1cccc(N2CCN(C(=O)c3cc4c(=O)[nH]c5ccccc5c4n3C)CC2)c1C | 36% (active)
91 | COc1ccc(CCn2c(-c3ccco3)nc3nc4ccccc4nc32)cc1OC | 55.4%
92 | Cc1cccc(C)c1OC(=O)CSc1nnc(-c2ccccc2)o1 | 98.4%
93 | CCC(=O)Nc1ccc(S(=O)(=O)NCC2CCCO2)cc1 (stereo not drawn) | 90.7%
94 | N#C/C(=C\c1ccccc1)c1n[nH]c(Cn2cncn2)n1 | 96.8%
95 | O=C(CO/N=C/c1ccccc1O)NNC(=O)c1ccccc1Cl | 102%
96 | Cc1cc(C(=O)Nc2c(C)n(C)n(-c3ccccc3)c2=O)cs1 | 110%
97 | CC1CN(S(=O)(=O)c2ccccc2)C(C)CN1S(=O)(=O)c1ccccc1 (stereo not drawn) | 101%
98 | Cc1ccc(S(=O)(=O)NCC(C)NS(C)(=O)=O)cc1 (stereo not drawn) | 95.2%
